# In PubChem BioAssay (NCI):
# This is part of a sample that, as a whole, favours compounds with a hit. Of some 79,000 tested, about 15% had one in any assay. Unmarked numbers belong to inactive results. The source made the active and inactive calls. No stated cut-off is given here; in the data, active means growth inhibition above about 70%; inactive means the rest.
# What was measured:
# [1] = NCI Yeast Anticancer Drug Screen. Data for the rad50 strain (AID 155);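 further: 0% = growth of vehicle-only cultures of the same strain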; conditions: S. cerevisiae rad50 strain growth inhibition, stronger effect = higher value
# In short: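 A DNA repair-deficient yeast mutant serves as the test organism; compound-induced growth inhibition is calculated against vehicle-treated cells.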
# [2] = NCI Yeast Anticancer Drug Screen. Data for the mec2-1 strain (AID 157); conditions: S. cerevisiae mec2-1 strain, stronger effect = higher value
# In short: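 Using mec2-1 yeast: add compound, measure growth, express inhibition versus vehicle-treated cultures.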
# [3] = NCI Yeast Anticancer Drug Screen. Data for the sgs1 mgt1 strain (AID 161);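 further: 0% = growth of cultures given vehicle only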; conditions: S. cerevisiae sgs1 mgt1 strain, stronger effect = higher value
# In short: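 Percent growth inhibition was derived by comparing compound-exposed mutant yeast with vehicle-exposed cultures. The strain carries alterations in DNA damage repair.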
# [4] = NCI Yeast Anticancer Drug Screen. Data for the cln2 rad14 strain (AID 165);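 further: 0% = growth equal to vehicle treated cultures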; conditions: S. cerevisiae cln2 rad14 strain, stronger effect = higher value
# In short: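 Yeast strain cln2 rad14, bearing defects in cell cycle control and DNA repair, serves as the test system; values reflect growth inhibition compared with vehicle.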
# [5] = NCI Yeast Anticancer Drug Screen. Data for the bub3 strain (AID 167); conditions: S. cerevisiae bub3 mutant strain, stronger effect = higher value
# In short: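 Inhibition values come from growth of compound-treated mutant yeast normalised to vehicle-treated controls.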
# [6] = NCI Yeast Anticancer Drug Screen. Data for the mlh1 rad18 strain (AID 175); conditions: S. cerevisiae mlh1 rad18 strain growth inhibition, stronger effect = higher value
# In short: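 Steps: expose repair-defective yeast to compound; measure growth; express inhibition against vehicle-treated controls.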
# [7] = at 5.0 µM (retest, dose inferred, filed as 0.5)
# [8] = at 50.0 µM (retest, dose inferred, filed as 5.0)
Structure (SMILES),"growth inhibition [1, 7]","growth inhibition [1, 8]",growth inhibition ([1]; at 50.0 µM),"growth inhibition [2, 7]","growth inhibition [2, 8]",growth inhibition ([2]; at 50.0 µM),"growth inhibition [3, 7]","growth inhibition [3, 8]",growth inhibition ([3]; at 50.0 µM),"growth inhibition [4, 7]","growth inhibition [4, 8]",growth inhibition ([4]; at 50.0 µM),"growth inhibition [5, 7]","growth inhibition [5, 8]",growth inhibition ([5]; at 50.0 µM),"growth inhibition [6, 7]","growth inhibition [6, 8]",growth inhibition ([6]; at 50.0 µM)
CCSC1(SCC)C(=O)OC2=C(CCCC2)C1N1CCOCC1 (configuration not stated),1%,21%,34.1%,2%,12%,14.2%,0%,18%,0.35%,-2%,31%,34.9%,-4%,11%,13.3%,-1%,24%,15.6%
O=C1C=CC(=C(c2ccccc2)c2ccc(O)cc2)C=C1,-5%,75% (active),31.3%,-8%,72% (active),80.3% (active),-5%,-27%,65.3%,-7%,76% (active),27.6%,-8%,92% (active),92.2% (active),2%,86% (active),81% (active)
CC(=O)Oc1ccc(-c2ccc(Br)cc2)cc1,-1%,92% (active),89.2% (active),-3%,91% (active),97.9% (active),-2%,89% (active),96.4% (active),-11%,93% (active),97.8% (active),20%,94% (active),97.6% (active),-7%,94% (active),98% (active)
CCOC(=O)/C=C(\C)c1ccc([N+](=O)[O-])cc1,-158%,-127%,36.1%,-49%,-51%,-17.3%,-65%,-57%,-17.9%,-63%,-69%,-94.7%,-63%,-54%,17.1%,-153%,-114%,3.95%
Cc1cc(=O)c2c(ccc3cc4ccccc4cc32)[nH]1,-6%,41%,66.8%,0%,58%,38.1%,-16%,54%,45.8%,-5%,17%,43.8%,-7%,22%,39.6%,14%,49%,59.1%
COC(=O)c1c(C)cccc1C1CN=NC12Cc1ccccc1C2=O (configuration not stated),24%,32%,3.9%,16%,12%,6.25%,23%,38%,32.9%,24%,16%,30.8%,25%,30%,19.6%,23%,29%,-32.9%
C=CC(=O)N1C/C(=C\c2ccc(F)cc2)C(=O)/C(=C/c2ccc(F)cc2)C1,21%,75% (active),52%,14%,77% (active),26.1%,14%,88% (active),90.2% (active),19%,81% (active),78.5% (active),21%,94% (active),88.6% (active),18%,91% (active),88.1% (active)
Cc1ccc(C2=Nc3c(c(C)nn3-c3ccccc3)N=C(C(=O)O)C2)cc1,1%,78% (active),76.2% (active),-23%,87% (active),82.9% (active),-3%,62%,88.4% (active),-4%,92% (active),87.5% (active),2%,89% (active),83.4% (active),-12%,86% (active),59.3%
CCc1ccc(C(=O)O)cc1,-2%,-2%,2.7%,-2%,-2%,-11.9%,-1%,0%,-1.1%,-5%,-17%,76.7% (active),-6%,2%,-15.2%,-5%,-3%,10%
CC(C)c1ccc2c(c1)CCC1C(C)(C(=O)O)CCCC21C (configuration not stated),11%,97% (active),95.1% (active),8%,97% (active),98.3% (active),16%,-15%,98% (active),8%,98% (active),96.9% (active),-9%,97% (active),97.8% (active),16%,97% (active),97.5% (active)
COc1ccc(C(C)=O)c(OC(=O)c2ccccc2)c1OC(=O)c1ccccc1,-22%,9%,5.05%,-1%,7%,10.2%,-21%,-10%,-12.1%,2%,11%,-3%,-10%,-1%,1.15%,-1%,4%,-0.9%
Cc1c2ccccc2cc2c1ccc1cccc(F)c12,4%,90% (active),84.4% (active),11%,95% (active),48%,1%,87% (active),80.7% (active),8%,93% (active),23.9%,4%,91% (active),79% (active),10%,92% (active),59.1%
CC(=O)N(C)NC(=O)c1ccccc1,1%,-6%,10.4%,-1%,2%,-12.8%,1%,-4%,-10.2%,-8%,5%,27.3%,-2%,-1%,12.9%,0%,-5%,-4.7%
FC(F)(F)c1nc(SCc2ccc(Cl)cc2)n[nH]1,3%,20%,2.45%,0%,1%,-13.8%,-7%,15%,-22.4%,-10%,-17%,38.6%,-9%,0%,-33.4%,-3%,13%,-17.8%
CN1C(=O)C(Cl)(C(Cl)(Cl)S(=O)(=O)O)C(=O)c2ccccc21 (configuration not stated),-3%,95% (active),42%,1%,99% (active),18.3%,1%,98% (active),-8.1%,3%,96% (active),34.5%,0%,97% (active),4.2%,-1%,97% (active),27.5%
O=C1C=CC(=Nc2ccc(O)c3ncccc23)c2cccnc21,34%,92% (active),94% (active),11%,96% (active),95% (active),29%,96% (active),95.2% (active),-1%,95% (active),86.7% (active),17%,94% (active),95.6% (active),50%,95% (active),92.4% (active)
Cc1nc2c(nc1C)C(=O)C1=C(C2=O)C2C=CC1CC2,0%,87% (active),89.8% (active),-2%,90% (active),74.6% (active),2%,94% (active),94.7% (active),-3%,68%,57%,24%,94% (active),93.5% (active),2%,93% (active),91.8% (active)
O=C(O)c1c2c(c(O)c3c1CN(C1CCCCC1)CO3)OCN(C1CCCCC1)C2,8%,35%,50.4%,3%,8%,53.1%,4%,25%,72.1% (active),-17%,5%,73.7% (active),2%,11%,32.1%,0%,25%,83.8% (active)
N=c1c2ccccc2cc2c3ccccc3ccn12,45%,93% (active),97.3% (active),47%,97% (active),98% (active),56%,95% (active),97.8% (active),54%,93% (active),86% (active),57%,95% (active),96.5% (active),60%,96% (active),96.1% (active)
